Results published in ChEMBL document CHEMBL3988442, “University of Dundee, Small-Polar-MMV Screening Library” (2021).
Screen size: about 48,000 compounds; about 13,000 (27%) showed an effect of 50% or more. Some of the results follow.

What follows are compounds tested on Wolbachia pipientis (assay: Anti-Wolbachia Cell-Based Screen). Conditions: 5 µM.
Type: functional
Parameters: scale not given: in the data most compounds retested in dose-response had high values

Row | SMILES | Percent Effect
1 | CC(=O)N1CCCn2c(nc(CNS(=O)(=O)C3CC3)cc2=O)C1 | -2.795%
2 | CCc1nc(CN(C)C(=O)NCc2cccc(NC(C)=O)c2)cs1 | -8.024%
3 | O=C(O)C(F)(F)F.c1ccc(CN2CCc3ncnc(-c4ccoc4)c3CC2)nc1 | -8.699%
4 | Cc1nc(C)c(C(=O)N2Cc3ccccc3OCC2Cn2ccnc2)s1 (configuration not stated) | 70.21%
5 | COC[C@H]1CCCN1c1nccc(-c2cnn(-c3ccccc3C)c2)n1 | 94.7%
6 | CC(C)c1nc(O)c2nnn(C[C@@H]3CCCN(Cc4ccsc4)C3)c2n1 | 123.6%
7 | O=C(Cc1cccnc1)N1CCC(OCc2ccccc2)CC1 | 5.712%
8 | CN(Cc1ccsc1)C(=O)c1ccc(C2CCCO2)s1 (configuration not stated) | -3.526%
9 | CC(C)SCC(=O)NCc1cc2n(n1)CCCN(C1CCCCC1)C2 | 96.57%
10 | CN(C)C(=O)Cc1ccc(NC(=O)NC2CCCCC2)cc1 | 10.45%
11 | Cc1ccc(CN2CC[C@H]3O[C@@H](C(=O)N4CCCO4)CC[C@H]32)s1.O=C(O)C(F)(F)F | -7.276%
12 | O=C(c1ccccn1)N1CCC(Cc2cnc3[nH]ccc3c2)CC1 | 136.1%
13 | CCc1nc(C2CCCN2C(=O)CCc2cccs2)no1 (configuration not stated) | -2.964%
14 | CN(C)CC1CSCCCN1C(=O)c1cccc(C(F)(F)F)c1 (configuration not stated) | 90.72%
15 | CCCC(C)CS(=O)(=O)NCc1cccnc1OC (configuration not stated) | 6.664%
16 | CCS(=O)(=O)CCN(CC1CCCO1)C1CCCC1 (configuration not stated) | -6.431%
17 | CN1CCN(Cc2cnc(S(=O)(=O)CC3CC3)n2CC2CCCO2)CC1 (configuration not stated) | -10.61%
18 | Cc1ccccc1CS(=O)(=O)Cc1nc(C2CC2)no1 | -6.253%
19 | Cc1ccc(NC2CCN(C(=O)COCC(F)(F)F)CC2)nn1 | -5.027%
20 | CC(=O)c1c(C)nn(CC(=O)N2Cc3cnc(C(C)(C)C)nc3C2)c1C | -8.133%
21 | CC(=O)N(Cc1ccc(NCc2cnn(C(C)(C)C)c2)cc1)C(C)C | 111.1%
22 | O=C(c1cccnc1N1CCOCC1)N1CCCC(n2ccnc2)C1 (configuration not stated) | -11.91%
23 | CC(O)CN1CCN(Cc2cccc(C(=O)N(C)C)c2)CC1 (configuration not stated) | -11.87%
24 | Cc1nc(-c2ccccc2)n(CC(=O)NCC(C)C)n1 | -0.5584%
25 | COc1ccc(CN2CC[C@H](c3nnc(-c4ccco4)o3)C2)cc1 | 27.76%
26 | N#Cc1cccnc1NCc1cccc(C(=O)NCC2CCCCO2)c1 (configuration not stated) | -17.65%

Row | SMILES | Percent Effect
27 | CO[C@H]1[C@@H]2CC[C@H]1CN(c1nc(C)nc3ccsc13)C2 | 116.9%
28 | Cc1cccnc1NCCNC(=O)C1CCN(Cc2ccco2)CC1 | -35.11%
29 | CN1CCN(c2ncc3c(c2C(=O)O)CCN(C2CCOC2)C3)CC1.O=C(O)C(F)(F)F.O=C(O)C(F)(F)F (configuration not stated) | 2.308%
30 | CN1CCC2(Cc3ccccc3CN(C(=O)Cc3cccc(Cl)c3)C2)C1 (configuration not stated) | 135.8%
31 | CCC(=O)NC1CCCN(Cn2nc(C(C)(C)C)ccc2=O)C1 (configuration not stated) | -0.4021%
32 | CC(=O)N1CCOC(CNC(=O)c2cccc(CCC(C)(C)O)c2)C1 (configuration not stated) | 13.88%
33 | Cc1cc(CN(CCO)c2ccccc2)on1 | -2.201%
34 | Cc1ncsc1CNC(=O)NCC1(c2ccc3c(c2)OCO3)CC1 | 120.8%
35 | CSCC1CCN(c2nc(N)ncc2C)CC1 | -31.92%
36 | CCc1nnsc1C(=O)NC1CCN(CCOc2ccc(Br)cc2)CC1 | -5.495%
37 | COc1ccc2nc(C3CC3)cc(C(=O)NCCc3nnc[nH]3)c2c1 | -12.63%
38 | Cc1ccc(N2CCCC(NCc3sccc3C)C2)nn1 (configuration not stated) | 101%
39 | CCN(CC)S(=O)(=O)N1CCCN(CC(=O)NC(C)C)CC1 | -10.54%
40 | NC(=O)c1ccc(S(=O)(=O)NC2CCN(Cc3ccccc3)C2=O)cc1 (configuration not stated) | -1.969%
41 | CCCOCCn1ncc(N2CCc3ccccc3C2)cc1=O | -4.867%
42 | NCC1CCCCN1Cc1cc(O)c2cccc(F)c2n1 (configuration not stated) | -47.52%
43 | CSc1cccc(CN(C)C(=O)C2CC(=O)N(CCN(C)C)C2)c1 (configuration not stated) | 0.2115%
44 | CC(CNC(=O)N1CCN(c2cnccn2)CC1)Cc1cccs1 (configuration not stated) | -7.53%
45 | CC(C)=CCN1Cc2nnc(C3CCOCC3)n2C(Cc2c[nH]cn2)C1 (configuration not stated) | -4.476%
46 | Cc1nc(N2CCCC2)nc2c1CCN(Cc1ccco1)CC2.O=C(O)C(F)(F)F | -6.041%
47 | Cc1ccsc1C(=O)N1CCC2(CC(N(C)c3ccncn3)C2)C1 (configuration not stated) | 125%
48 | NC(=O)C1Cn2ccnc2C2(CCN(C(=O)c3ccncc3)CC2)O1 (configuration not stated) | 116.6%
49 | CC(=O)N1CCCC1c1nnc2n1CCCCC2 (configuration not stated) | 5.226%
50 | Cc1ncc(-c2nc3cc(S(=O)(=O)N4CCCC4)ccc3n2C)cn1 | -2.365%
51 | CC(c1cccc(-c2ccc(C(=O)O)cc2Cl)c1)N(C)C (configuration not stated) | -4.101%
52 | Cc1nc(C(Cc2ccsc2)NC(=O)CCN2CCOCC2)sc1C (configuration not stated) | 158.4%

Row | SMILES | Percent Effect
53 | COc1cncc(N2CCN(Cc3ccncc3Cl)CC2)n1 | -15.95%
54 | CCOc1ncc(NC(=O)c2ccccn2)c(OCC)n1 | 0.09854%
55 | Cn1cc(-c2ncc3c(c2C(=O)O)CCN(Cc2ccco2)C3)cn1.O=C(O)C(F)(F)F | 100.1%
56 | COc1c(C)cnc(CN2CCCCC2CCN2CCOCC2)c1C (configuration not stated) | 0.5923%
57 | N[C@H]1CN(S(=O)(=O)c2cccnc2)C[C@@H]1C1CC1 | -0.9551%
58 | Cc1cc(C(=O)N2CCC3(CC2)COCCN(c2cccnc2)C3)[nH]n1.O=C(O)C(F)(F)F | -3.174%
59 | Cc1ccc(C(C)NC(=O)Cc2c(C)nc3cc(=O)[nH]n3c2C)s1 (configuration not stated) | 3.622%
60 | CCc1noc(CN2CCCC2C(=O)OCc2ccccc2)n1 (configuration not stated) | 6.169%
61 | CNC(=O)[C@@H]1[C@H]2CN(Cc3ccoc3)CCN2C[C@H]1c1ccccc1 | 117.2%
62 | CC(C)c1nc(CN2CCCN(Cc3nnc(C4CC4)o3)CC2)no1 | 0.1522%
63 | Cc1ccn(-c2ccccc2NCc2cccnc2C)n1 | -1.379%
64 | CCC(C)NC(=O)NCCCn1nc2ccccn2c1=O (configuration not stated) | -2.078%
65 | Cc1cc(C)n2cc(CN3CCCC3Cn3nc(C)nc3C)nc2n1 (configuration not stated) | -6.959%
66 | Cl.Cl.c1ccc2c(c1)C(NC1CCCC1)CC21CCNCC1 (configuration not stated) | 102.9%
67 | Cc1ccc(N2CCOC(C)(C(=O)N(C)C)C2)nn1 (configuration not stated) | 160%
68 | Cc1nnc(NC(=O)CN2CCCC2c2noc(C3CC3)n2)s1 (configuration not stated) | -18.02%
69 | CN1CCC(NCC(O)c2cccc(OCc3ccccc3)c2)CC1 (configuration not stated) | 116.6%
70 | Cc1ccc(O)c(C(=O)N2CCCC2c2nncn2CC(C)C)c1 (configuration not stated) | -6.935%
71 | CCCc1cc(=O)n(CC(=O)NC(C)C)c(-n2nc(C)cc2C)n1 | 152.6%
72 | CC(C)NC(=O)N1Cc2nccn2CC(COc2cccnc2)C1.O=C(O)C(F)(F)F (configuration not stated) | 96.94%
73 | Cc1nc(C)n(CC2CN(Cc3cccc(C#N)c3)CCO2)n1 (configuration not stated) | 2.978%
74 | Cc1nc(CN2CC(CCCc3ccccn3)(C(=O)N(C)C)C2)co1 | 55.58%
75 | CC(C)=CCS(=O)(=O)Cc1nc(C(C)C)no1 | -0.5421%
76 | CC(C)c1n[nH]c(C2CN(C(=O)C3=COCC3)CCO2)n1 (configuration not stated) | -4.984%
77 | CCCn1cnnc1CNC(=O)CC1C(=O)NCCN1CC(C)(C)C (configuration not stated) | 2.919%
78 | O=C(CCn1cncn1)NC1CCS(=O)(=O)C1 (configuration not stated) | 5.446%

Row | SMILES | Percent Effect
79 | CN(c1nc(Cn2cnccc2=O)cs1)C1CC1 | 6.38%
80 | COc1ccccc1CC1CCCN(CC(=O)N2CCOCC2)C1 (configuration not stated) | 1.243%
81 | Cc1nc(N)sc1C(=O)N1CCC(C(O)Cc2ccccc2)CC1 (configuration not stated) | 104.4%
82 | COc1ccc(C(C)N2CCC(CO)CC2)cc1Cl (configuration not stated) | 2.465%
83 | NC(=O)Nc1cccc(C(=O)N(Cc2ccncc2)C2CC2)c1 | 8.655%
84 | CN1CCC(NC(=O)[C@H]2CC[C@@H]3[C@@H](CCN3c3ncccn3)O2)CC1.O=C(O)C(F)(F)F.O=C(O)C(F)(F)F | 7.6%
85 | CN(CCO)Cc1nnc(C2CCN(C(=O)c3ccccc3)CC2)n1C | 8.451%
86 | CN(C)CCSc1ccc(NC(=O)c2nccn3ccnc23)cc1 | 11.77%
87 | CCCS(=O)(=O)NCc1cccnc1OCc1ccccc1 | 9.301%
88 | c1cc(-c2nc3c(c(NCCc4c[nH]cn4)n2)CCNCC3)ccn1 | 6.655%
89 | Cc1nc2c(c(=O)n1C)CN(C(=O)C1CCCN(C(N)=O)C1)C2 (configuration not stated) | 11.31%
90 | Cc1ccc(CN2CC(C(=O)NCC3CC3)C3(CCOCC3)C2)s1.O=C(O)C(F)(F)F (configuration not stated) | 9.43%
91 | CCN1CC[C@@]2(C(=O)N(C)C)CCN(C(=O)NC(C)C)CC[C@@H]12 | -5.445%
92 | Cc1nc(C)c(CN2CCOC[C@H](Oc3ccc(S(C)(=O)=O)cc3)C2)s1 | -11.23%
93 | CN1CCC(Cc2noc(CC3CC3)n2)CC1 | 7.965%
94 | CCCc1n[nH]c(C2CN(CCc3cccs3)CCO2)n1 (configuration not stated) | 119.2%
95 | O=C([C@H]1C[C@H]2[C@H](CCN2Cc2cccs2)O1)N1CCOCC1 | 91.43%
96 | c1csc(-c2nc(CN3CCn4c(nnc4C4CC4)C3)co2)c1 | -3.067%
97 | COc1ccc(C)cc1NC(=O)Nc1cnc(N2CCOCC2)nc1 | 156.3%
98 | CCc1ccc(OCC(O)CN2CCN(CC)CC2)cc1 (configuration not stated) | 71.19%
99 | COC(=O)NC1(C(=O)Nc2ccc(-c3cc[nH]n3)cc2)CCCC1 | -10.93%
100 | COc1ccc(NC(=O)c2ccc[nH]2)c(N2CCN(C(C)=O)CC2)n1 | 6.635%
101 | COc1ccc(-c2cc(C[C@@H]3C[C@H](N(C)C)C3(C)C)no2)cc1 | 1.876%
102 | Cc1cc(C[S+]([O-])CC(=O)NCc2ccccc2)no1 (configuration not stated) | 111.1%
